An excerpt weighted towards active compounds, which were near 9.2% of everything screened.
HPGD inh: HPGD (human) dehydrogenase inhibition. purified HPGD, NADH fluorescence kinetic, PGE2 substrate. actives 4.3% (n = 150,000). AID 894. Potency, µM, without a hit: at the top dose activity change, negative = inhibition, most hits filed as inhibitors; further: on the % scale 0 is the no-effect control and ±100 the full control effect
Target sequence (P15428 whole entry, looked up): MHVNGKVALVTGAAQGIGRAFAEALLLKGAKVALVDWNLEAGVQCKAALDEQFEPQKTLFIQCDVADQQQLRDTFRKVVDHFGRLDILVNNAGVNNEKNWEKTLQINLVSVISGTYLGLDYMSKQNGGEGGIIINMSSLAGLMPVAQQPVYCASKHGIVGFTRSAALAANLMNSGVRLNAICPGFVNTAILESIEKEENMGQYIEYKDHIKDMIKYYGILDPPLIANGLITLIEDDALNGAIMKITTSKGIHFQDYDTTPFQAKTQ
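20 nM HPGD preincubated 15 min at room temperature with compound in 50 mM Tris-HCl pH 8, 0.01% Tween 20. Started with 1 mM NAD+ and 30 uM prostaglandin E2; NADH fluorescence (360/450 nm) read 5 times over 30-s intervals, last minus first.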
Lamin A splicing: LMNA splicing modulation; Potency, µM (doses to about 46.1 µM), without a hit: at the top dose ratio change, negative = inhibition, hits mostly inhibitors; HeLa LMNA splicing GFP/RFP minigene ratio, 48 h; actives 0.01% (n = 200,000); AID 1487; active means well fitted inhibition curve with a large enough effect in the signal ratio, with a control signal flat, not every such curve was filed as active; inconclusive means small, poorly fitted or top-dose-only effect, or effect the other way, or a change in a side signal; the % refers to the signal ratio; further: on the % scale 0 is the no-effect control and ±100 the full control effect
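S3 HeLa cells stably expressing lamin A-EGFP splicing minigene plus DsRed2, 600 cells/well, 48 h compound exposure at 37C. Laser-scanning cytometry; analysed as GFP (500-530 nm)/RFP (575-640 nm) total intensity ratio; 0.5% DMSO vehicle.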
ALDH1A1 block: inhibitors of human aldehyde dehydrogenase 1A1; actives 7.3% (n = 220,000); AID 1030; P00352; Purified ALDH1A1, NADH fluorescence, propionaldehyde substrate; Potency, µM (top dose mostly 75.3 µM), for inactives: at the highest dose activity, negative = inhibition, hits mostly inhibitors;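 further: plate controls were no enzyme wells and a reference inhibitor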
HTT ATP protect: cytoprotection in Huntington HTT-Q103 PC12 cell model; Potency, µM (series often up to 56.4 µM), for inactives: cytoprotection (ATP increase), actives largely listed as activators; PC12 HTT-Q103 induced, cytoprotection, ATP luminescence, 40 h; actives 0.14% (n = 230,000); active means well fitted curve in the direction sought with a large enough effect; inconclusive means small, poorly fitted or top-dose-only effect, or another doubt; inactive means no such curve, though single readings can be large; an effect the other way counts as inactive or inconclusive; further: % of control where 0% means no effect; nearly all actives have a fitted effect of over 45% in size
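Compounds added alongside 100 nM tebufenozide, which induces toxic Q103 huntingtin exon 1-GFP in stable PC12 cells; surviving cells quantified by luminescent ATP measurement. Medium: phenol red-free DMEM, 5% equine and 5% calf serum.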
HttQ103 aggreg: mutant huntingtin aggregation inhibition; PC12 HttQ103-GFP aggregates, Acumen cytometry, 40 h; Potency, µM (highest dose often 46.1 µM), without a hit: top-dose activity change, negative = inhibition, most hits filed as inhibitors; actives 1.1% (n = 220,000); AID 1688; active means well fitted curve in the direction sought with a large enough effect; inconclusive means small, poorly fitted or top-dose-only effect, or another doubt; inactive means no such curve, though single readings can be large; an effect the other way counts as inactive or inconclusive; further: on the % scale 0 is the no-effect control and ±100 the full control effect; nearly all actives have a fitted effect of over 60% in size
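Huntingtin Q103 exon 1–GFP aggregates in induced PC12 cells (100 nM tebufenozide) were quantified by cytometry from lysates, with compounds dosed in titration.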
JMJD2E inh: inhibitors of human JMJD2E histone demethylase. B2RXH2. JMJD2E catalytic domain, FDH-coupled NADH fluorescence (FDH is formaldehyde dehydrogenase). Potency, µM (top dose mostly 57.1 µM), for inactives: top-dose activity change, negative = inhibition, hits mostly inhibitors. actives 1.6% (n = 230,000);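 further: 0% = wells with enzyme and -100% = buffer wells without enzyme; nearly all actives have a fitted effect of over 50% in size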
Target sequence (B2RXH2 1-337 limits assumed): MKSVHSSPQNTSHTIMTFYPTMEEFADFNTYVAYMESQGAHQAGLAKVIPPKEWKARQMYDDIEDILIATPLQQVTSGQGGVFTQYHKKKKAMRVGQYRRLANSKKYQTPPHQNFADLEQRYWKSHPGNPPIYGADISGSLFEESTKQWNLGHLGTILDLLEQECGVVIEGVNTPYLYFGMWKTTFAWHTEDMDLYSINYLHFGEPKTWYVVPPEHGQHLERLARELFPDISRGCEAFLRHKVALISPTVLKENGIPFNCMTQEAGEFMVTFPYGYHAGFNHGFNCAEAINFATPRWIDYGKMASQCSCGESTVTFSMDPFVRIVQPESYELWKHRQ
Starred values were filed as active, the others as inactive; ? = inconclusive; . = not tested or not shown; [ ] = remark or other dose. Unless noted, the call rests on the fitted dose curve; in most records, active means well fitted inhibition curve with a large enough effect (not every such curve was filed as active); inconclusive means small, poorly fitted or top-dose-only effect, or another doubt; inactive means no such curve, though single readings can be large or run the other way. Potency means the concentration at half of the fitted maximal effect.

SMILES	HPGD inh	Lamin A splicing	ALDH1A1 block	HTT ATP protect	HttQ103 aggreg	JMJD2E inh
COc1ccccc1NC(=S)Nc1ccc2cn[nH]c2c1	.	-8%[46 µM]	-14%	7%	-1%	-1%
O=C(c1cc([N+](=O)[O-])ccc1N1CCCCC1)N1CCCC1	-4%	7%	28µM*	19%[10 µM]	-6%	1%
COc1ccc(S(=O)(=O)Nc2ccc(N3CCOCC3)cc2)cc1Br	-3%	-23%	?	11%	5%	-6%
Cc1cc(C)nc(Sc2ccc(C=O)cc2[N+](=O)[O-])n1	.	-2%[46 µM]	7.1µM*	13%[10 µM]	1%[9.22 µM]	-17%
CCCOc1ccc(CC(=O)NNC(=S)Nc2ccccc2)cc1Br	?	?	18µM*	33%[10 µM]	-9%	-6%
COc1ccc(NC(=O)Cc2ccc(C)cc2)c([N+](=O)[O-])c1	-3%	?	-6%	.	12%	2%
CCN1C(C)=C(C(=O)OC)C(c2ccccc2)N2C(=O)[C@@]3(C(=O)OC)O[C@@]12C1C(=O)N(c2ccccc2)C(=O)C13 (some centres not stated)	.	.	8%[13.5 µM]	1%[10 µM]	.	.
O=C(c1ccc(-n2cccc2)cc1)N1CCOCC1	?	1%	11%	-8%	28%	7%
CCCc1c(C(=O)Nc2ccc(OC)cc2)cnn1-c1ccccc1	.	.	?	-9%[10 µM]	-1%[9.22 µM]	-16%
O=C1C2C(C(=O)N1/N=C/c1ccco1)C1C=CC2C12CC2 (configuration not stated)	-15%	-2%	10µM*	5%[10 µM]	6%	5%
Cc1ccccc1NC(=O)C(=Cc1ccc(C(=O)O)cc1)C(=O)Nc1ccccc1C	.	?	6%	40%[10 µM]	6.3µM*	-9%
COCCNCC(=O)C12CC3CC(CC(C3)C1)C2	-3%	6%	10µM*	-2%[0.074 µM]	-16%	14%
COc1ccc(CCNC(=O)CSc2ccc3ccccc3c2)cc1OC	.	-12%	-2%	-5%[10 µM]	4%	-1%
Cc1ccc(-c2nn(-c3ccccc3)cc2NC(=O)CCl)cc1	.	?	20µM*	-134%	?	?
CC1Cc2cc(S(=O)(=O)NCCc3ccc(Cl)cc3)ccc2N1C(=O)C1CCC1 (configuration not stated)	.	-11%[46 µM]	.	.	.	.
O=C(NCCCn1ccnc1)c1sc2cccc(F)c2c1Cl	-19%	-9%	28µM*	-5%	-16%	-14%
COc1cccc(NCc2cc3c(C(C)(C)C)nn(-c4ccccc4)c3[nH]c2=O)c1	?	-1%	13µM*	-8%	15%	-11%
O=C(N/N=C/c1cn(-c2ccccc2)nc1-c1cc2ccccc2o1)c1cccnc1	?	?	?	1%[10 µM]	0%	-2%
O=C1C(Cl)=C(N2CCCCC2)C(=O)N1c1ccccc1	18µM*	6%	?	-14%	6%	6%
O=[N+]([O-])c1ccc(N2CCCCC2)nc1	-6%	?	?	-20%	-17%	-2%
O=C(CSc1ncnc2nc[nH]c12)c1ccc([N+](=O)[O-])cc1	.	.	?	11%[10 µM]	5%[9.22 µM]	-22%
CC(=O)/C(=C/c1ccccc1)C(=O)Nc1ccccc1C	.	.	10%	-29%	-16%	8%
O=C(N1CCN(c2ccccc2)CC1)C12CC3CC(CC(C3)C1)C2	-9%	?	?	-7%[10 µM]	-5%	-9%
COC(=O)c1ccc(NC(=O)c2cc3cc(C)ccc3n2C)cc1	.	-12%[46 µM]	.	.	.	.
COC(=O)c1nnc(C(=O)NCc2ccccc2)c2[nH]c3ccccc3c12	-20%	.	-1%	?	.	6%
SMILES	HPGD inh	Lamin A splicing	ALDH1A1 block	HTT ATP protect	HttQ103 aggreg	JMJD2E inh
COCCNc1nc2nonc2nc1N(C)Cc1cccc2cnccc12	.	13%[46 µM]	5µM*	-33%[10 µM]	-25%[9.22 µM]	-2%
NS(=O)(=O)c1cccc(NC(=O)c2cccs2)c1	.	.	.	6%[10 µM]	-9%[9.22 µM]	10%
CCC1CCCCN1S(=O)(=O)c1ccc(C(=O)Nc2nnc(-c3ccccc3Cl)o2)cc1 (configuration not stated)	-3%	?	3%	29%[10 µM]	7.9µM*	-17%
CC(=O)Nc1ccc(N2CCCCC2)c(C(=O)Nc2cccc(C)c2)c1	-9%	-2%	11µM*	1%	13%	-3%
S=C(NCc1ccccn1)Nc1ccc(Cl)c(Cl)c1	16µM*	4%	11µM*	15%	-6%	4%
N#C/C(=C(/N)Sc1ccc(N)cc1)c1ccccc1C(F)(F)F	-10%	.	?	-46%	.	8%
COC(=O)c1c(-c2ccccc2Cl)noc1/C=C/N(C)C	.	23%[46 µM]	1.3µM*	-22%	-6%	?
Cc1ccccc1NS(=O)(=O)c1cc(C(=O)NCCC2=CCCCC2)ccc1Cl	5%	?	20µM*	-56%	-32%	-6%
CCc1cc2cc(C)c(C)cc2nc1SCC(=O)NNC(=O)c1ccco1	-14%	-3%	?	-38%	2%	3%
O=C(N/N=C/C=C/c1ccccc1[N+](=O)[O-])c1cc(-c2ccccc2)n[nH]1	25µM*	?	?	.	-2%	5%
CCN1C(=O)/C(=C\c2nc3ccccc3c(=O)n2CC)c2ccccc21	.	?	14µM*	23%[10 µM]	23%	?
CCN(CC)C(=O)C1CCCN(c2ccc([N+](=O)[O-])cc2/C=N/NC(=O)c2ccccc2)C1 (configuration not stated)	-11%	1%	28µM*	3%[10 µM]	?	-13%
COc1ccc(N2C(=O)CSC23CCCCC3)cc1	-16%	-10%	14µM*	-3%	-17%	1%
Cc1cnc(CNC(=O)c2ccc(OC3CCN(C(=O)C4CC4)CC3)cc2)cn1	.	.	1%	-7%	25%	6%
O=C(NC1(C(F)(F)F)C(=O)Nc2c1c(=O)[nH]c(=O)n2CCc1ccccc1)c1ccc(Cl)cc1 (configuration not stated)	.	14%[46 µM]	.	.	.	.
COc1ccccc1CN1CCCC2(CCN(C(=O)c3ccco3)CC2)C1	-3%	.	?	?	.	.
O=[N+]([O-])c1cccc(-c2n[nH]c(=S)n2-c2ccccc2)c1	.	.	.	14%[10 µM]	-12%[9.22 µM]	-11%
CC(=O)c1ccc(N2CCN(C(=O)c3ccco3)CC2)c(F)c1	16µM*	8%	3.5µM*	31%	?	5%
Cc1cc(OCC(=O)Nc2nc3c(s2)CCCC3)cc(C)c1Cl	.	8%[46 µM]	.	.	.	.
Cc1ccc(C(=O)Oc2oc(-c3ccco3)nc2C=Nc2ccc(Cl)cc2)cc1	6.3µM*	-9%	?	-37%	7%	-4%
COc1cc([C@@H](O)CO)ccc1OS(=O)(=O)O	.	.	.	4%[1.9 µM]	.	.
CN(C)c1nc(N/N=C/c2c[nH]c3ccccc23)nc(N2CCOCC2)n1	.	.	19µM*	?	-3%	0%
N#Cc1c(NC(NC(=O)c2ccco2)C(=O)c2ccccc2)sc2c1CCCC2 (configuration not stated)	-11%	14%	?	-7%	?	?
CCC(C)NC(=O)Cn1ncc2c([nH]c3ccc(C)cc32)c1=O (configuration not stated)	.	-2%[46 µM]	.	.	.	.

Source: PubChem BioAssay (National Center for Advancing Translational Sciences (NCATS))
